In PubChem BioAssay (Tox21) one finds Potency data, which are given here for nine compounds.

Experiment [1] is described as follows: Nuclear factor erythroid 2-related factor 2/antioxidant responsive element (Nrf2/ARE) small molecule agonists: qHTS cell viability counter screen in human keratinocytes (AID 1919968; active = well fitted curve in the direction sought with a large enough effect in the repeat runs; an effect the other way counts as inactive or inconclusive; also: nearly all actives have a fitted effect of over 55% in size; also: potency is read from the fitted curve at half-maximal effect). The essentials:
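Cells of the KeratinoSens line were plated at 1,500 per well and left for 5 h before compound transfer from DMSO stocks. After a 23 h incubation (37 C, 5% CO2), CellTiter-Fluor was added. Signal was taken as fluorescence intensity 1 h later.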
(In general: In qHTS, concentration-response curves come from the screen itself.)

Experiment [2] in a line: Nuclear factor erythroid 2-related factor 2/antioxidant responsive element (Nrf2/ARE) small molecule agonists: luciferase reporter gene qHTS assay in human keratinocytes (AID 1919969). Also: nearly all actives have a fitted effect of over 35% in size. Also: potency is read from the fitted curve at half-maximal effect.
Experiment [3] has as its target Gonadotropin-releasing hormone receptor (Homo sapiens) (UniProt P30968). Description: Human gonadotropin-releasing hormone receptor (GnRHR) small molecule agonists, calcium flux assay in GnRHR-HEK293 cells (AID 1920063). Also: nearly all actives have a fitted effect of over 35% in size. The essentials:
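Compounds dissolved in DMSO are pin-transferred onto dye-loaded GnRHR-HEK293 cells, which were seeded 18 h before at 37 C/5% CO2. Calcium signal is read as fluorescence intensity at 1 s intervals for 3 min.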

Experiment [4] deals with KiSS-1 receptor (Homo sapiens) (UniProt Q969F8). Description: Human kisspeptin (KISS1R) small molecule agonists, calcium flux assay in KISS1R-HEK293 cells (AID 1920064; active = well fitted curve in the direction sought with a large enough effect in the repeat runs; an effect the other way counts as inactive or inconclusive). In outline:
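Cell line: HEK293, stable human KISS1R. Dye loading 1 h at 37 C after 18 h culture. Read: kinetic fluorescence, 480/540 nm, 3 min at 1 s intervals.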
(Calcium assays in cells follow changes in intracellular calcium, usually with a dye or a luminescent sensor.)

Experiment [5] in a line: G protein-coupled receptor (GPCR) small molecule agonists, calcium flux assay: HEK293 wild type cell line counter screen (AID 1920065). In outline: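 Tox21 10K compounds, 15 concentrations each in triplicate, pin-transferred in DMSO onto dye-loaded cells; kinetic read at 480/540 nm for 3 min, 1 s intervals.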
A short description of experiment [6]: p53 small molecule agonists, cell-based qHTS assay with rat liver microsomes (AID 1963578). The essentials: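 With rat liver microsomes and NADPH present (0.5 mg/mL final each), p53RE-bla cells are treated with compound for 16 h at 37 C. LiveBLAzer detection mixture is then applied for 2 h at room temperature in the dark.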
Experiment [7] can be described thus: p53 small molecule agonists, cell-based qHTS assay with human liver microsomes: qHTS cell viability counter screen (AID 1963579). Also: nearly all actives have a fitted effect of over 45% in size. In outline: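 In this multiplexed counter screen, the reporter plates were subsequently treated with CellTiter-Glo so that cell viability, reflected by luminescence, could be recorded for p53RE-bla cells dosed 16 h with compounds under microsomal activation (HLM and NADPH).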

Experiment [8] in a line: p53 small molecule agonists, cell-based qHTS assay with rat liver microsomes: qHTS cell viability counter screen (AID 1963580). Also: nearly all actives have a fitted effect of over 45% in size. In outline:
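Rat liver microsome (0.5 mg/mL final) and NADPH (0.5 mg/mL final) co-incubation with compounds for 16 h at 37 C on HCT-116 p53RE-bla cells; cytotoxicity taken from intracellular ATP luminescence.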

Experiment [9] is described as follows: p53 small molecule agonists, cell-based qHTS assay: qHTS cell viability counter screen (AID 1963581). Also: nearly all actives have a fitted effect of over 45% in size. The essentials:
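ATP content measured by luminescence in HCT-116 p53RE-bla cells treated 16 h at 37 C, same wells as the reporter screen.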

Experiment [10] can be described thus: p53 small molecule agonists, cell-based qHTS assay (AID 1963582; active = well fitted activation curve with a large enough effect in the signal ratio in the repeat runs, not every such curve was filed as active; the % refers to the signal ratio). In outline: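 16 h compound exposure (37 C) of p53 response element–bla cells, preceded by 5 h recovery at 37 C/5% CO2; read-out via LiveBLAzer B/G FRET substrate, 2 h RT, fluorescence intensity.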
Experiment [11] concerns the target 5-hydroxytryptamine receptor 2A (Homo sapiens) (UniProt P28223). Description: 5-hydroxytryptamine receptor 2A (HTR2A) small molecule antagonists, cell-based qHTS assay (AID 1963586). Also: nearly all actives have a fitted effect of over 45% in size. The essentials: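 CHO cells stably expressing human HTR2A were plated for 18 h at 37 C, then loaded with calcium dye for 1 h. Compounds were preincubated 5 min at room temperature before DOI (4 nM solution) was added. Kinetic fluorescence was read for 3 min.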

For experiment [12] the target is unchanged. Description: 5-hydroxytryptamine receptor 2A (HTR2A) small molecule agonists, cell-based qHTS assay (AID 1963587). Also: nearly all actives have a fitted effect of over 30% in size. The essentials: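 Kinetic calcium-flux fluorescence (2 min, 1 sec intervals) after compound addition in agonist mode. HTR2A-CHO cells were cultured 18 h, then dye-loaded 1 h at 37 C.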
Experiment [13] addresses Muscarinic acetylcholine receptor M1 (Homo sapiens) (UniProt P11229). The experiment is described as follows: Cholinergic receptor muscarinic 1 (CHRM1) small molecule antagonists, cell-based qHTS assay (AID 1963588). Also: nearly all actives have a fitted effect of over 40% in size. In outline: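 Compounds were tested at 15 concentrations in three independent runs. Dye-loaded CHRM1-CHO cells were exposed 5 min at room temperature before stimulation by acetylcholine added at 50nM. Intracellular calcium was read kinetically on FDSS for 3 min.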

The target is the same in experiment [14]. The experiment is described as follows: Cholinergic receptor muscarinic 1 (CHRM1) small molecule agonists, cell-based qHTS assay (AID 1963589). Also: nearly all actives have a fitted effect of over 35% in size. In outline: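 Homogeneous fluorescence calcium flux, agonist mode. Human M1-expressing CHO cells; compound dosed at 15 concentrations, three independent runs; signal sampled every 1 sec.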
Experiment [15] is described as follows: cAMP Responsive Elements (CRE) small molecule antagonists, cell-based qHTS assay (AID 1963591; active = well fitted inhibition curve with a large enough effect in the signal ratio in the repeat runs, not every such curve was filed as active; the % refers to the signal ratio). The essentials: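 First, CRE-bla HEK293T cells settled 18 h at 37 C. Next, compound and 0.25 uM final NKH477 were applied for 3 h. Last, LiveBLAzer B/G substrate was loaded for 2 h at room temperature.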
For experiment [16], the target named is Beta-2 adrenergic receptor (Homo sapiens) (UniProt P07550). The experiment is described as follows: Adrenergic beta2 receptor (ADRB2) small molecule antagonists, cell-based qHTS assay (AID 1963592). Also: series mostly up to about 92 µM; nearly all actives have a fitted effect of over 50% in size. The essentials:
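Assay format: CHO-ADRB2 cells, 18-20hr seeding at 37C/5% CO2, then compound plus 1nM isoproterenol agonist mix for 0.5hr RT. Homogeneous time-resolved fluorescence cAMP detection after 1hr, expressed as 665/615 nm ratio.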

The target is the same in experiment [17]. Description: Adrenergic beta2 receptor (ADRB2) small molecule agonists, cell-based qHTS assay (AID 1963593).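 Also: CHO cells stably overexpressing human ADRB2.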 In outline: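 CHO cells stably over-expressing ADRB2 were plated overnight at 37C, then dosed with compounds plus a stimulation mix containing 100uM IBMX and 25uM Ro-20-1724 for 0.5hr at room temperature. cAMP was measured by HTRF competition, 1hr.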

The target of experiment [18] is D(2) dopamine receptor (Homo sapiens) (UniProt P14416). The experiment is described as follows: Dopamine D2 receptor (DRD2) small molecule agonists, cell-based qHTS assay (AID 1963594). Also: nearly all actives have a fitted effect of over 35% in size. The essentials: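 cAMP accumulation in DRD2-HEK293 cells measured by HTRF after 1 h detection; compounds added 10 min before NKH477 (200nM […]) forskolin-analogue stimulation, 30 min at room temperature, with Ro20-1724 present at 0.1 mM final.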
Sequence of D(2) dopamine receptor (Homo sapiens) (P14416 whole entry, looked up): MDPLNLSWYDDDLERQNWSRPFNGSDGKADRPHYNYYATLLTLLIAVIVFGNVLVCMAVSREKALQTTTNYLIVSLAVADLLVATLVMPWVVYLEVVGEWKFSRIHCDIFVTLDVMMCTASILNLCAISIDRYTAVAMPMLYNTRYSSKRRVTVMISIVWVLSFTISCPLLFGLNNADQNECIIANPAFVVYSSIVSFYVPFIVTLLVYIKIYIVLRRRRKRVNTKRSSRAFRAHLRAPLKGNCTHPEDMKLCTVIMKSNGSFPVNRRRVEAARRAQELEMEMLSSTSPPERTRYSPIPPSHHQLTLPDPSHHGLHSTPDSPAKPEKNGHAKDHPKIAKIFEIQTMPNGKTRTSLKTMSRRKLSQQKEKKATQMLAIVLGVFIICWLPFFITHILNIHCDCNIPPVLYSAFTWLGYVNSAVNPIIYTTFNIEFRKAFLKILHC

The target is the same in experiment [19]. The experiment is described as follows: Dopamine D2 receptor (DRD2) small molecule antagonists, cell-based qHTS assay (AID 1963595; active = well fitted inhibition curve with a large enough effect in the signal ratio in the repeat runs, with a control signal flat; the % refers to the signal ratio). In outline:
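Antagonism was scored as restored cAMP in HEK293-DRD2 cells. These cells were stimulated with 200 nM NKH477 and 12 nM quinpirole for 30 min at room temperature, in the presence of 0.1 mM Ro20-1724.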

A short description of experiment [20]: cAMP Responsive Elements (CRE) small molecule agonists, cell-based qHTS assay (AID 1963590). The essentials:
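HEK 293T cells stably bearing CRE-bla were plated at 2,000 cells per well and rested 18 h. Compounds, positive controls or DMSO were added for 3 h at 37 C. LiveBLAzer B/G substrate was then loaded for 2 h at room temperature.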

“And” between values parts separate entries of the source, which are not always exact repeats. Equal entries are not always repeated. Results filed as inconclusive are left out. The source made the active and inactive calls. Unless noted, calls follow the shape of the full dose curve.

Sequence of Gonadotropin-releasing hormone receptor (Homo sapiens) (P30968 whole entry, looked up): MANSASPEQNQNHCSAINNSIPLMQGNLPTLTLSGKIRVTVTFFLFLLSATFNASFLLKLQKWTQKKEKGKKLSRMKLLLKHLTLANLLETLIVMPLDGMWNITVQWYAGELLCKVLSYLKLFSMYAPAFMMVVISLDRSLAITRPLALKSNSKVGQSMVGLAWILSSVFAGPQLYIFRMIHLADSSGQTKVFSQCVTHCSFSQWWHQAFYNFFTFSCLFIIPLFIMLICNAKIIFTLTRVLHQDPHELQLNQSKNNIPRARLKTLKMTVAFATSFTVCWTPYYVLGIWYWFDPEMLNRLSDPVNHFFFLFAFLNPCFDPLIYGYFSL
Sequence of KiSS-1 receptor (Homo sapiens) (Q969F8 whole entry, looked up): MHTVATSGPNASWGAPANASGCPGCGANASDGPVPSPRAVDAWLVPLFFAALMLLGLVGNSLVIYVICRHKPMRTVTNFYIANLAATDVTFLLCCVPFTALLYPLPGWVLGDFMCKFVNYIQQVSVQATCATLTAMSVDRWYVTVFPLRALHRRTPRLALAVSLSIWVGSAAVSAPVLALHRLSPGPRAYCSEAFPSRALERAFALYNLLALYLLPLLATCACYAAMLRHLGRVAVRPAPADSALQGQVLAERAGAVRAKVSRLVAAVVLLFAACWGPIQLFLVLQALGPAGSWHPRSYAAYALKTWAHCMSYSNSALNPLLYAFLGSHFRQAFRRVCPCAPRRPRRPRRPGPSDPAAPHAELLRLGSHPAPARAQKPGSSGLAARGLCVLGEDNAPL
Sequence of Beta-2 adrenergic receptor (Homo sapiens) (P07550 whole entry, looked up): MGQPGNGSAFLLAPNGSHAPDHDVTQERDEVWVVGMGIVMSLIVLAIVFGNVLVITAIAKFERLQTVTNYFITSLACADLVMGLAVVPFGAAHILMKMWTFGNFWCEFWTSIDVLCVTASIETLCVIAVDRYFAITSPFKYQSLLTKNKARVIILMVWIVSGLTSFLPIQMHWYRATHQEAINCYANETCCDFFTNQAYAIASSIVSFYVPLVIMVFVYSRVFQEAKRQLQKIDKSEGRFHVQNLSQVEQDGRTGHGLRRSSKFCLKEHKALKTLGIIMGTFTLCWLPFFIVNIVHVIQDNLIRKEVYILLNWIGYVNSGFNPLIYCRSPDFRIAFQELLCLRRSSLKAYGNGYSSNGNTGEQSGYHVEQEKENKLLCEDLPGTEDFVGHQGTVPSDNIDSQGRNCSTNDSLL
Sequence of 5-hydroxytryptamine receptor 2A (Homo sapiens) (P28223 whole entry, looked up): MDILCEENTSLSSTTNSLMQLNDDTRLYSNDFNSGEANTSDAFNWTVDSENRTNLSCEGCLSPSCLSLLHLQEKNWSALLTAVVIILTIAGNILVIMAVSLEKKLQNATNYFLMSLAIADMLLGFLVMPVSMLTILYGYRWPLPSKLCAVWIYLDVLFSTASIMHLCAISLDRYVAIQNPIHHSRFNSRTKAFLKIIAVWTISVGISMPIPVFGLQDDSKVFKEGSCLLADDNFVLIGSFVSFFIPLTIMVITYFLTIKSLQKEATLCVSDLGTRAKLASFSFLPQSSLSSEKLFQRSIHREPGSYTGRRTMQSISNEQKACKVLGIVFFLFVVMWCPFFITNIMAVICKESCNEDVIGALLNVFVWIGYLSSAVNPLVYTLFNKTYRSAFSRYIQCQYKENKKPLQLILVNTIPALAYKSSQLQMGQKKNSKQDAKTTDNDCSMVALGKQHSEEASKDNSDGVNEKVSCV
Sequence of Muscarinic acetylcholine receptor M1 (Homo sapiens) (P11229 whole entry, looked up): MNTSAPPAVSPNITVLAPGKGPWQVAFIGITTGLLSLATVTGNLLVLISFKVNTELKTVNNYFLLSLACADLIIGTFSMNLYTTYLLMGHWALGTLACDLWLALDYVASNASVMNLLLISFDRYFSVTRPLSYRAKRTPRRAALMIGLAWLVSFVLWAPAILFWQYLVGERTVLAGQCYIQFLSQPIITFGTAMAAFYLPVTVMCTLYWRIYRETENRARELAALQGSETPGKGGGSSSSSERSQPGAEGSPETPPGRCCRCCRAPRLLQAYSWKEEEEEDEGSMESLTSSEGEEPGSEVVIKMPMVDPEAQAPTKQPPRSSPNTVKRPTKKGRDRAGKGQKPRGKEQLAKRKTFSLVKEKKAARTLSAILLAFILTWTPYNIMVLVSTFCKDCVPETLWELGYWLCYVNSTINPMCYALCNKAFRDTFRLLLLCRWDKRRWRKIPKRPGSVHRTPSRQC

For `CO[C@H]1C=CO[C@@]2(C)Oc3c(C)c(O)c4c(O)c(c(/C=N/N5CCN(C)CC5)c(O)c4c3C2=O)NC(=O)/C(C)=C\C=C[C@H](C)[C@H](O)[C@@H](C)[C@@H](O)[C@@H](C)[C@H](OC(C)=O)[C@@H]1C`, the Potency entry in [1], in [2], in [3], in experiment [4], in experiment [5] and in experiment [6] was “inactive” in each case. The Potency entry in experiment [7], in experiment [8] and in experiment [9] was “inactive” throughout.

For `CC1CC(=O)CC(C)(C)C1` (centres undefined), the Potency result in [1], in experiment [2], in experiment [3], in experiment [4], in [5] and in experiment [7] was “inactive” in each case. For the same compound, the Potency result in [9], in [10], in experiment [11], in experiment [12], in experiment [13] and in experiment [14] was “inactive” each time. The Potency entry in experiment [15], in [16], in experiment [17], in experiment [18] and in experiment [19] was “inactive” each time.

On to `CC(N)CN` (centres undefined), for which the Potency entry in [1], in experiment [2], in experiment [3], in experiment [4], in experiment [5] and in experiment [6] was “inactive” in each case. Moreover, the Potency result in experiment [7], in experiment [8], in [9], in experiment [10], in experiment [11] and in experiment [12] was “inactive” each time. The Potency result in experiment [13], in experiment [14], in experiment [20], in experiment [15], in experiment [16] and in [17] was “inactive” in each case. Besides, the Potency result in experiment [18] was “inactive”.

In the case of `COC(=O)c1cc(Cl)ccc1OC`, the Potency result in experiment [1], in [2], in [3], in [4], in experiment [5] and in experiment [7] was “inactive” in each case. Besides, the Potency result in experiment [8], in experiment [9], in [10], in [11], in [12] and in experiment [13] was “inactive” in each case. For the same compound, the Potency result in [14], in experiment [20], in experiment [16], in experiment [17], in experiment [18] and in experiment [19] was “inactive” each time.

As for `CO[Si](CCCNCCNCCN)(OC)OC`, the Potency entry in [1], in experiment [2], in experiment [3], in experiment [4], in [5] and in experiment [7] was “inactive” in each case. In addition, the Potency result in [8], in experiment [9], in experiment [11], in [12], in experiment [13] and in experiment [20] was “inactive” each time. Further, the Potency entry in [15], in experiment [16], in experiment [18] and in experiment [19] was “inactive” throughout.

As for `CCCC(=O)c1ccccc1`, the Potency result in [1], in [2], in [3], in [4], in experiment [5] and in [6] was “inactive” throughout. The Potency entry in experiment [7], in experiment [8], in experiment [9], in [10], in experiment [11] and in [12] was “inactive” in each case. Further, the Potency entry in [13], in [14], in experiment [20], in experiment [15], in [16] and in experiment [18] was “inactive” throughout. In experiment [19], the Potency result was “inactive”.

For `BrC1CCC(Br)C(Br)CCC(Br)C(Br)CCC1Br` (centres undefined), the Potency was 17.2 µM (active) in experiment [1]; 9.65 µM (active) and 16.3 µM (active) in [2]. Also, the Potency entry in experiment [3], in experiment [4], in experiment [5], in [6], in [7] and in experiment [8] was “inactive” in each case. The Potency entry in [9], in experiment [11], in experiment [12], in experiment [13], in experiment [14] and in [20] was “inactive” in each case. In addition, the Potency entry in experiment [15] and in experiment [16] was “inactive” in each case.

On to `CC(COCCO)OCCO` (centres undefined), for which the Potency entry in experiment [1], in experiment [2], in experiment [3], in [4], in experiment [5] and in experiment [6] was “inactive” in each case. For the same compound, the Potency result in experiment [7], in experiment [8], in experiment [9], in [10], in [11] and in [12] was “inactive” in each case. The Potency entry in experiment [13], in experiment [14], in experiment [20], in experiment [15], in [16] and in [18] was “inactive” each time. Further, the Potency result in experiment [19] is “inactive”.

Regarding `Cc1ccc(S(N)(=O)=O)cc1`, the Potency entry in [1], in experiment [2], in experiment [3], in experiment [4], in experiment [5] and in experiment [6] was “inactive” each time. In addition, the Potency result in [7], in experiment [8], in experiment [9], in experiment [11], in experiment [13] and in [14] was “inactive” in each case. Further, the Potency result in [20], in experiment [15], in experiment [16] and in experiment [18] was “inactive” each time.
